High-throughput results (PubChem BioAssay)
HCMV antiviral: human cytomegalovirus inhibition; AID 1259415; hit rate 4.5% among 410,000; activity change, negative = inhibition, % at 57.5 µM; HFF cells, HCMV-luciferase reporter, 72 h; hits give low values; in the data active = activity change below about -60%; inconclusive = no clear call, values can overlap the other calls; inactive = above about -39%
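Inhibition of viral replication was scored as loss of reporter luminescence in HFFs infected with HCMV-luciferase (MOI 1 PFU/cell) for 72 h; compounds tested at 2 doses, normalized to buffer and Salinomycin controls.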
Vaccinia mCherry: inhibitors of vaccinia virus infection (mCherry reporter signal) | Vaccinia virus mCherry reporter infection, fluorescence | Potency, µM (series often up to 36.5 µM), most hits filed as inhibitors | hit rate 0.63% among 310,000 | AID 720579; calls by dose curve; tested in A549 cells; also: nearly all actives have a fitted effect of over 35% in size
HCV inh: inhibitors of hepatitis C virus infection. AID 651820. Huh7.5.1 HCVcc-Cre infection, luciferase reporter, 44 h. hit rate 3.4% among 340,000. Potency, µM (titrated, usually from 41.8 µM), most hits filed as inhibitors
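Antiviral activity was scored by luciferase reporter output from cells infected with HCVcc-Cre (~0.5 moi) in presence of compound, 44 h infection period, cells seeded 1,000/well 4 h prior.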
VACV Venus inh: vaccinia inhibition (Venus reporter); Vaccinia virus Venus reporter expression, fluorescence; Potency, µM (series often up to 36.5 µM), actives largely listed as inhibitors; hit rate 0.46% among 330,000; calls by dose curve; tested in A549 cells; also: nearly all actives have a fitted effect of over 30% in size
Sm TGR inh: S. mansoni TGR enzyme inhibition; AID 485364; purified TGR, DTNB reduction, TNB absorbance 405 nm; hit rate 3% among 360,000; Potency, µM (highest dose often 114 µM), hits mostly inhibitors; also: nearly all actives have a fitted effect of over 60% in size
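First, TGR (20 nM dispensed) and NADPH were mixed with compound. Second, a 15 min room-temperature incubation followed. Third, further NADPH and then DTNB were added to start the reaction. Finally, TNB absorbance was monitored kinetically.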
FMDV antiviral: foot and mouth disease virus antiviral activity. Potency, µM (doses to about 57.9 µM), most hits filed as inhibitors. AID 1159524. FMDV antiviral cell-based qHTS. hit rate 1.2% among 410,000; calls by dose curve; tested in HEK293T cells; also: read-out not given here; nearly all actives have a fitted effect of over 45% in size
Numbers stand for hits; . = inactive; ? = inconclusive; / = not tested or not shown; [ ] = dose if it differs, or a comment. The list is not random: actives were taken first. Their share in the collection is about 9.3%. Unless noted, calls follow the shape of the dose curve; as a rule, active = well fitted curve in the direction sought with a large enough effect; inconclusive = small, poorly fitted or top-dose-only effect, or another doubt; inactive = no such curve, though single readings can be large; an effect the other way counts as inactive or inconclusive.

SMILES	HCMV antiviral	Vaccinia mCherry	HCV inh	VACV Venus inh	Sm TGR inh	FMDV antiviral
COc1ccc(CNc2ncncc2-c2ccccc2CN(C)C)c(OC)c1	/	.	/	.	/	.
CCC(CC)C(=O)N(CCc1ccc(OC)cc1)Cc1nc2ccccc2c(=O)[nH]1	.	.	22µM	.	.	/
CC1(OC(=O)c2cccs2)C(=O)C=C2C=C3CCCN3C=C2C1=O (configuration not stated)	/	.	.	.	35.5µM	.
COC(=O)c1ccc[n+](CC(=O)c2ccc(Br)cc2)c1	.	.	.	.	.	.
Cc1ccc2nc(SC(C)C(=O)Nc3cccc([N+](=O)[O-])c3)[nH]c2c1 (configuration not stated)	-67	.	?	?	.	?
O=C(COC(=O)Cc1n[nH]c(=O)c2ccccc12)Nc1ccc(Cl)cc1F	.	/	.	/	.	.
Cc1ccc(NC(=O)COc2ccccc2C(N)=O)cc1S(=O)(=O)N1CCCCCC1	-90.6	/	5.01µM	/	.	25.1µM
COc1ccc(CC(=O)Nc2nc3ccc(F)cc3s2)cc1S(=O)(=O)N1CCOCC1	.	.[1.46 µM]	13µM	?	.	.
Oc1ccc2ccccc2c1N=Nc1ccc(F)cc1	.	.	.	.	.	.
CCC/C=C1/CCCOC(C(=O)NCc2ccccc2)(C(F)(F)F)C1 (configuration not stated)	.	.	0.891µM	.	/	.
CCC(=O)Nc1ccccc1-c1nc2ccccc2[nH]c1=O	.	.	.	.	.	.
CCOC(=O)COn1c(=O)c(-c2ccco2)[n+]([O-])c2ccccc21	.	.	.	.	.	.
CCCC1NC(=O)c2cccnc2-n2c1nc1cc(F)c(F)cc1c2=O (configuration not stated)	.	.	/	.	/	.
O=C(O)/C(=C\c1ccc(C(F)(F)F)cc1)c1ccc(S(=O)(=O)N2CCCC2)s1	.	.	.	.	.	.
N#Cc1ccc(-c2ccco2)nc1SCc1ccccc1	.	/	?	/	?	.
CCOc1ccccc1CNC(=O)c1cc2oc3ccccc3c2n1C	-84.9	/	?	/	.	.
COC(=O)C1=C(C(=O)OC)[C@@H]2N(C)c3ccc(OC)cc3[C@@]23C[C@@H](C(=O)OC)N(C(=O)c2ccc(Br)cc2)C3=N1	.	?	.	11.2µM	.	?
COc1cccc(NC(=S)Nc2ccc(F)cc2)c1	.	.	.	.	?	.
CC(=O)c1c(C)[nH]c(C(=O)OCC(=O)NC(C)c2ccccc2)c1C (configuration not stated)	.	.	/	.	/	.
CC(C)(C)C1CCc2c(sc(NC(=O)c3ccccc3F)c2C(=O)NCc2ccco2)C1 (configuration not stated)	.	.	/	.	.	.
c1ccc2c(NCCc3c[nH]c4ccccc34)c3ccccc3nc2c1	?	?	14µM	8.9µM	.	?
Cc1nc(-c2ccccc2)[nH]c(=O)c1Oc1ccc(Cl)cc1Cl	.	/	.	/	.	?
C/C(Cc1ccccc1)=N/NC(=O)CCCC(=O)N/N=C(/C)Cc1ccccc1	.	/	.	/	.	.
CCc1ccccc1NC(=O)Cn1ccn(-c2cc(C)cc(C)c2)c(=O)c1=O	-64	.	/	.	.	.
CN(C)S(=O)(=O)c1cc(C(=O)NCc2ccccc2)c(Cl)cc1Cl	.	/	12.6µM	/	.	.
SMILES	HCMV antiviral	Vaccinia mCherry	HCV inh	VACV Venus inh	Sm TGR inh	FMDV antiviral
CCCOc1ccc(NC(=O)CC2C(=O)N(CC)C(=S)N2Cc2cccs2)cc1 (configuration not stated)	.	/	.	/	.	.
COC(=O)c1cc2sccc2n1CC(=O)Nc1ccc(OC)c(OC)c1	.	.	/	.	.	.
Cc1ccc(-n2nc3c(N4CCC(C(=O)NCCc5ccccc5C)CC4)nnc(C)c3c2C)cc1	.	10µM	7.94µM	12.6µM	.	?
COc1cccc(NC(=O)CN(C)C(=O)c2ccc(OCC3CCCO3)cc2)c1 (configuration not stated)	.	.	.	.	.	.
COc1ccc(C(C)=O)cc1COC(=O)c1cnc(C)cn1	.	/	?	/	.	.
O=C(/C=C/c1ccc(Cl)cc1)NC1CC2CCC1C2 (configuration not stated)	.	.	.	.	.	.
COc1ccccc1C(c1nnnn1C(C)(C)C)N1CCN(C(=O)c2ccco2)CC1 (configuration not stated)	.	/	.	?	.	.
COC(=O)c1ccc2c(c1)N(Cc1cc(C)ccc1C)C(=O)c1ccccc1S2(=O)=O	.	.	/	.	.	.
C1=C(c2ccccc2)CCN(c2nc3ccccc3n3cnnc23)C1	.	.	.	.	3.55µM	.
CCC(Sc1nc2ccsc2c(=O)n1Cc1ccc(C(=O)O)cc1)C(=O)Nc1cc(Cl)ccc1C (configuration not stated)	-95	.	/	.	/	.
CCC(C)NS(=O)(=O)c1ccc(OCC(=O)NCc2ccccn2)cc1 (configuration not stated)	.	.	.	.	.	.
COc1cccc(OC)c1CN1CCCC(C(=O)c2ccccc2SC)C1 (configuration not stated)	?	.	?	.	.	.
Brc1ccc2c(c1)-c1ccccc1C1=NCCN12	-69	?	/	?	/	?
COc1ccc(C(=O)O)cc1NS(=O)(=O)c1cccc2nsnc12	.	/	.	.	.	.
CC(Oc1ccc(F)cc1)C(=O)Nc1ccc2ccccc2c1 (configuration not stated)	-66.6	/	?	/	.	.
CCOC(=O)/C(C#N)=C\c1c(OCC)n(CC)c2ccccc12	-69	.	?	.	.	?
CC(=O)c1cc(O)c2ccccc2c1O	.	/	.	/	8.91µM	.
CC(=O)c1ccc(NS(=O)(=O)c2c(C)nc3scc(C)n3c2=O)cc1	.	.	/	.	.	.
COc1ccc(C(=O)c2sc(Nc3ccccc3)nc2N)cc1OC	-92	?	.	?	?	?
Cc1c(N2C(=O)/C(=C\c3ccc(N(C)C)cc3)N(C)C2=S)c(=O)n(-c2ccccc2)n1C	-65.0	.	.	.	.	.
Cn1c(=O)[nH]c(=O)c2c1nc(Br)n2CC(O)COCc1ccccc1 (configuration not stated)	.	/	.	.	.	?
COc1ccc(Cl)cc1NC(=O)NCCCl	.	/	?	10µM	.	.
CCCC(C)C(=O)Nc1nc(C)c(-c2csc(Nc3cc(OC)ccc3OC)n2)s1 (configuration not stated)	?	?	?	?	.	.
O=C(CSc1nnc(-c2ccc(F)cc2)c2ccccc12)Nc1cccc(Cl)c1	.	.	?	.	.	.
CCn1c(Cc2c(C)[nH]c3ccccc23)nnc1SCC(=O)NCc1ccccc1	.	.	.	.	?	.
Cc1ccc2c(c1)CCCN2C(=O)c1ccoc1C	.	/	.	/	50.1µM	.
Cc1ccc(-c2c(NC(=O)C(C)C)n(C)c3ccccc3c2=O)cc1	.	.	3.2µM	.	.	.
COc1cc(OC)cc(C(=O)NCCSC2CCCCC2)c1	.	.	3.16µM	.	.	.
COc1cc(/C=N/NC(=O)CCn2c3ccccc3c3ccccc32)ccc1O	?	.	7.9µM	.	.	/
CCOC(=O)c1c(NC(C)=O)c2c3c(sc2n1Cc1cccc(Cl)c1)CCCC3	-84	.	/	.	.	.
